# Test results from PubChem BioAssay AID2563 (Broad Institute, 2010).
# The whole screen tested about 290,000 compounds, of which about 800 (0.28%) were called active.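 Rule for the calls: active = fall in fluorescence gain of 50% or more versus controls, with final raw signal at or below 3038400; inconclusive = same 50% fall but final raw signal above 3038400; inactive = fall in fluorescence gain under 50%.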 This excerpt belongs to a sample that is enriched for actives.
# Biological target: CAAX prenyl protease 2 (Saccharomyces cerevisiae (strain ATCC 204508 / S288c)) (UniProt Q03530)
# Assay: yeast Rce1p protease inhibitors, primary screen, biochemical, fluorescence, cell-free homogeneous (AID 2563)
# Conditions: yeast membranes, quenched prenylated peptide cleavage fluorescence
# CAAX prenyl protease 2 (Saccharomyces cerevisiae (strain ATCC 204508 / S288c)), sequence (Q03530 whole entry, looked up): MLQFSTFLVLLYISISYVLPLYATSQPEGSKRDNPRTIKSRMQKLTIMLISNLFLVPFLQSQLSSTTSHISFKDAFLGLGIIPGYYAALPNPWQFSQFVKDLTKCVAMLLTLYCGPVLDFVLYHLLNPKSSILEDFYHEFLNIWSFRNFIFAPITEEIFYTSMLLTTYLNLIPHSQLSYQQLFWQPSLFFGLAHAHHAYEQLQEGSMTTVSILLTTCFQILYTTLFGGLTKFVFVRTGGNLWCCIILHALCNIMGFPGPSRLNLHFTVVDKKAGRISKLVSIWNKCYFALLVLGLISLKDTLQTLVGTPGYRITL
row,SMILES,outcome
1,COc1ccc(NC(=O)CSc2nnc(Cc3ccccc3)c(=O)n2N)cc1,inactive
2,Cc1cc(C)c(S(=O)(=O)NCC(c2ccc3c(c2)OCO3)N2CCOCC2)c(C)c1 (stereo not given),inactive
3,COc1ccccc1N(C)S(=O)(=O)c1ccc(Cl)c(C(=O)Nc2ccncc2)c1,inactive
4,COCCNc1nc(N)c([N+](=O)[O-])c(NCCO)n1,inactive
5,COCCNc1nc(N)c([N+](=O)[O-])c(N2CCCCCC2)n1,active
6,Nc1nc(NCC(=O)O)nc(N2CCCCCC2)c1[N+](=O)[O-],inactive
7,O=C(NCC1(N2CCCCC2)CCCCC1)c1ccc(NS(=O)(=O)c2ccc(F)cc2)cc1,inactive
8,COc1ccc2oc(C(=O)N(CC(C)C)C3CCS(=O)(=O)C3)c(C)c2c1 (stereo not given),inactive
9,COc1ccc(S(=O)(=O)N2CCCCCC2)cc1C(=O)N(C)Cc1cccc(OC)c1OC,inactive
10,Cc1noc(C)c1CSCC(=O)Nc1ccc(Br)cc1Cl,inactive
11,COC(C[C@@H]1O[C@@H]1C(=O)[C@H](C)OCc1ccccc1)OC,inactive
12,COC(C[C@@H]1O[C@@H]1C(=O)[C@@H](C)OCc1ccccc1)OC,active
13,COC(C/C=C/C(=O)[C@@H](C)OCc1ccccc1)OC,inactive
14,COc1ccc(/C=N/NC(=O)c2cc(-c3cccc(C)c3)nc3ccccc23)cc1O,inactive
15,CCOC(=O)C1CCN(C(=O)COC(=O)C2CCN(S(=O)(=O)c3ccc4c(c3)OCCO4)CC2)CC1,inactive
16,O=C(c1cc(-c2ccc(Cl)s2)nc2ccccc12)N1CCOCC1,inactive
17,O=C(Nc1cccc(F)c1)c1cc(-c2ccco2)nc2ccccc12,inactive
18,Cc1cc(C)c2nc(-c3ccco3)cc(C(=O)O)c2c1,active
19,CN(C(=O)COC(=O)c1cc(-c2ccco2)nc2ccccc12)C1CCS(=O)(=O)C1 (stereo not given),inactive
20,CCCCC(=O)NNC(=S)NC(=O)C(c1ccccc1)c1ccccc1,inactive
21,CC(C)C(=O)Nc1cccc(NC(=S)NC(=O)C(c2ccccc2)c2ccccc2)c1,active
22,CC(C)C(=O)NC(=S)Nc1ccccc1F,inactive
23,CS(=O)(=O)c1ccc(C(=O)OCC(=O)NNC(=O)COc2ccc(Cl)cc2)cc1,inactive
24,CCC(=O)c1ccc(OCC(=O)OCC(=O)NC2CCCCCC2)cc1,inactive
25,Cc1nc2ccccn2c(=O)c1NC(=O)c1cccs1,inactive

row,SMILES,outcome
1,COc1ccccc1C(=O)Nc1ccc(Nc2ccccc2)cc1,inactive
2,COc1ccccc1C(=O)NNC(=O)c1ccc(NC(=O)c2ccccc2)cc1,active
3,COc1ccccc1C(=O)Nc1ccccc1C(=O)Nc1ccccc1,inactive
4,Cc1nc2ccccc2c(=O)n1-c1ccc(F)c(NC(=O)c2cccs2)c1,inactive
5,Cc1cc(C)c(S(=O)(=O)N2CCCC2CNC(=O)c2ccc3c(c2)OCO3)c(C)c1 (stereo not given),inactive
6,COC(=O)N/N=C/c1c[n+]([O-])c2ccccc2[n+]1[O-],inactive
7,NS(=O)(=O)c1cc(C(=O)OCC(=O)NNC(=O)c2ccccc2)ccc1Cl,inactive
8,CCN(CC(=O)Nc1ccccc1C(F)(F)F)C(=O)CSCc1c(C)noc1C,inactive
9,COc1ccc2nc(N3CCN(C(=O)c4ccc([N+](=O)[O-])o4)CC3)sc2c1,inactive
10,CC(=O)c1ccc(S(=O)(=O)Nc2ccc(-c3ccc4nncn4n3)cc2)cc1,inactive
11,COC(=O)C1CCN(C(=O)NC2CC(=O)N(c3ccc4c(c3)OCCO4)C2)CC1 (stereo not given),inactive
12,O=C(CN1CCN(c2ccccn2)CC1)Nc1ccc(Br)cc1,inactive
13,Cc1cc(Br)ccc1NC(=O)c1cnc(N2CCN(c3ccccn3)CC2)c2ccccc12,active
14,Cc1cc(Br)ccc1NC(=O)c1sc2ncn(CC(=O)N3CCN(c4ccccn4)CC3)c(=O)c2c1C,inactive
15,O=C(Nc1ccc(N2CCCCC2)cc1)c1cc(S(=O)(=O)N2CCOCC2)ccc1F,inactive
16,CN1c2ccc(C=O)c3c(C=O)ccc(c23)N(C)C1(C)C,active
17,CCOc1ccc(S(=O)(=O)NCCC(=O)NCC(C)(C)N2CCOCC2)cc1,inactive
18,CC(=O)Nc1ccc(NC(=O)CSc2nnnn2C2CCCCC2)cc1,inactive
19,COc1ccc(Cl)cc1NS(=O)(=O)c1cccc(C(=O)NC2CCC(O)CC2)c1 (stereo not given),inactive
20,Cc1ccc(NC(=O)C2CC(=O)N(c3ccc4c(c3)OCCO4)C2)cc1S(=O)(=O)N1CCCCCC1 (stereo not given),inactive
21,O=C(CCNC(=O)c1ccc(Br)cc1)NCCCc1ccccc1,inactive
22,CN(CC(=O)NNC(=O)CNC(=O)c1ccccc1Cl)S(=O)(=O)c1ccc(Cl)cc1,inactive
23,COCc1c(C(=O)N/N=C/C2CC=CCC2)nnn1-c1nonc1N (stereo not given),active
24,COCc1c(C(=O)N/N=C\c2cccnc2)nnn1-c1nonc1N,inactive
25,Cc1ccc(SCc2c(C(=O)N/N=C/C3CC=CCC3)nnn2-c2nonc2N)cc1 (stereo not given),inactive

row,SMILES,outcome
1,CCCn1c(C2CCCN2c2nc(-c3ccc(C)cc3)cs2)nc2cc(Cl)c(N3CCCCC3)cc21 (stereo not given),inactive
2,Cc1ccc(-c2csc(NCCc3nc4cc(Cl)c(Cl)cc4n3CCOCCO)n2)cc1,inactive
3,Cc1ccc(-c2csc(N3CCN(c4cc5c(cc4Cl)nc(-c4ccncc4)n5CCOCCO)CC3)n2)cc1,active
4,COc1ccc(Cl)cc1NC(=O)CN(C)C(=O)c1cc(-c2cccs2)nn1-c1ccccc1,inactive
5,COc1cc2ccccc2cc1C(=O)Nc1ccncc1,inactive
6,CCc1nnc(NS(=O)(=O)c2ccc(NC(=O)c3cccc(OC(F)(F)C(F)F)c3)cc2)s1,inactive
7,CC1(C)O[C@H]2CC(=O)OCC23[C@H]2CC[C@@]4(C)[C@H](c5ccoc5)OC(=O)[C@H]5O[C@]54[C@]2(C)C(=O)C[C@@H]13 (stereo not given in full),inactive
8,CCCNC(=O)c1ccc(N2CCC3(CC2)CC(c2cccc(Br)c2)=NO3)c(NC(=O)c2ccco2)c1,inactive
9,Cc1cccc(N=C2SC(C)CN2C(=O)CN2C(=O)NC3(CCCC3)C2=O)c1 (stereo not given),inactive
10,O=C(NCC(O)c1ccc([N+](=O)[O-])cc1)C1CCCCC1 (stereo not given),inactive
11,CC(=O)NCC(O)c1ccc([N+](=O)[O-])cc1 (stereo not given),inactive
12,O=C(CC(c1ccccc1)c1ccccc1)NCC(O)c1ccc([N+](=O)[O-])cc1 (stereo not given),active
13,Cc1ccc(OCC(=O)Oc2ccccc2[N+](=O)[O-])cc1,inactive
14,Cc1cc(C)c(C)c(S(=O)(=O)N2CCN(C(=O)c3ccc4c(=O)n5c(nc4c3)CCC5)CC2)c1C,inactive
15,COc1ccc(CCNC(=S)N2CCN(S(=O)(=O)c3ccc(F)cc3)CC2)cc1,inactive
16,CC(=O)C12CC(C)=C(C)CC1CC1C3CCC4=CC(=O)CCC4(C)C3CCC12C (stereo not given),inactive
17,CSc1nsc(NC(=O)Nc2ccccc2)n1,inactive
18,CCN(Cc1ccccc1)C(=O)Cc1ccc(OC)c(S(=O)(=O)N2CCOCC2)c1,inactive
19,O=C(COc1coc(CN2CCN(c3ccccc3)CC2)cc1=O)Nc1ccccc1F,inactive
20,COCCCN(C(=O)CSCc1ccc(C)cc1)c1c(N)n(Cc2ccccc2)c(=O)[nH]c1=O,inactive
21,COc1ccc(N2CCN(S(=O)(=O)c3cc4c5c(c3)C(C)C(=O)N5CCC4)CC2)cc1 (stereo not given),inactive
22,O=C(Nc1ncccc1O)c1ccc(S(=O)(=O)N2CCCCCC2)cc1,inactive
23,COc1cc(C2C(C(=O)c3cccs3)=C(O)C(=O)N2CCN2CCOCC2)ccc1OCCC(C)C (stereo not given),inactive
24,Cc1ccc2nc(SCC(=O)N3CC(C)OC(C)C3)nc(=O)n2c1 (stereo not given),inactive
25,Cc1cccc(C)c1NC(=O)CNC(=O)c1c(C)nn(-c2ccccc2)c1C,inactive

row,SMILES,outcome
1,CCc1noc(C)c1C(=O)N1CCCSC1=Nc1ccccc1OC,inactive
2,CCCCn1c(N)c(N(CC(C)C)C(=O)C2CSC3(C)CCC(=O)N23)c(=O)[nH]c1=O (stereo not given),inactive
3,COc1ccc(CNC(=O)COC(=O)CCS(=O)(=O)c2ccc(C)cc2)cc1OC,inactive
4,Cc1c(NC(=O)C(C)Oc2cccc(Cl)c2)c(=O)n(-c2ccccc2)n1C (stereo not given),inactive
5,O=C(NC1CCCCC1)c1ccc(-c2ccc(Cl)cc2)o1,inactive
6,CCOc1ccc(C(C)=O)cc1COC(=O)CNC(=O)c1cccs1,inactive
7,O=C(COc1coc(CN2CCN(c3ccccc3F)CC2)cc1=O)N1CCc2ccccc21,inactive
8,O=c1[nH]c(/C=C/c2cccc(Br)c2)nc2ccccc12,inactive
9,COc1ccc(NC(=O)CN(C)C(=O)c2ccc(COc3ccccc3)o2)cc1,inactive
10,Cc1ccc(S(=O)(=O)N2CCOCC2)cc1C(=O)Nc1ccccc1N1CCCC1,inactive
11,COc1ccc([C@@H]2[C@@H]3C(=O)N(C(C)(C)C)C(=O)[C@@H]3[C@]3(Cc4ccccc4)C(=O)N(c4cccc(Br)c4)C(=O)N23)cc1,inactive
12,Cc1noc(C)c1C(=O)NCCc1ccc(S(N)(=O)=O)cc1,inactive
13,CCOC(=O)c1c(C)c(C(=O)NCCc2ccc(S(N)(=O)=O)cc2)c(C)n1CC,inactive
14,CCCNC(=O)c1c(N)n(-c2ccc(S(N)(=O)=O)cc2)c2nc3ccccc3nc12,active
15,CN(C)C(CNC(=O)c1cccc(S(=O)(=O)Nc2ccc(Br)cc2)c1)c1ccco1 (stereo not given),inactive
16,COc1ccc(N2CC(C(=O)NCCN3C(=O)S/C(=C\c4cccnc4)C3=O)CC2=O)c(OC)c1 (stereo not given),inactive
17,CC1(C)C/C(=N/Nc2ccc([N+](=O)[O-])cc2[N+](=O)[O-])C(C)(C)O1,inactive
18,COc1ccc(C(CNC(=O)c2ccc(NS(=O)(=O)c3ccc(F)c(C)c3)cc2)N(C)C)cc1 (stereo not given),inactive
19,CCOC(=O)c1cnc2nc(SCc3ccccc3Cl)[nH]n2c1=O,inactive
20,CCOC(=O)c1cc(C(C)C)sc1NC(=O)COC(=O)c1nccnc1N,inactive
21,Cc1nc2ccccc2c(=O)n1-c1ccc(NS(=O)(=O)c2ccc(F)cc2F)cc1,inactive
22,O=C(CNC(=O)c1ccccc1Br)NCCSc1ccc(Br)cc1,inactive
23,N=c1c2c(-c3ccccc3)c(-c3ccccc3)oc2ncn1Cc1ccco1,inactive
24,COc1ccc(-c2oc3ncnc(NCCCO)c3c2-c2ccc(OC)cc2)cc1,inactive
25,COc1ccc(-c2oc3ncn(Cc4ccco4)c(=N)c3c2-c2ccc(OC)cc2)cc1,active
